# From PubChem BioAssay (NCATS)
# Values joined by “and” are separate entries in the source; they are usually repeats but may differ in a detail not shown here. Equal entries are not always repeated. Records with an inconclusive call do not appear. Entries that show only a call come without a potency. Active and inactive are the calls of the source. Unless noted, the call rests on the fitted dose curve; in most records, active means well fitted curve in the direction sought with a large enough effect in the repeat runs; inconclusive means weak or mixed curves; inactive means no such curve, though single readings can be large; an effect the other way counts as inactive or inconclusive.
# Legend:
# [1] = Primary qHTS for small molecule stabilizers of the endoplasmic reticulum resident proteome: Secreted ER Calcium Modulated Protein (SERCaMP) assay (AID 1508630; active means well fitted curve in the direction sought with a large enough effect; an effect the other way counts as inactive or inconclusive; further: potency means the concentration at half of the fitted maximal effect)
# Outline: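 The SH-SY5Y reporter protocol was run at 3 concentrations up to 38.3 uM (primary) or 11 concentrations (follow-up): 16 h compound, 100 nM thapsigargin for 4 h, then extracellular luciferase luminescence.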
# [2] = molecular target: Cytochrome P450 2D6 (Homo sapiens) (UniProt P10635); experiment: Cytochrome P450 family 2 subfamily D member 6 (CYP2D6) small molecule antagonists: luciferase biochemical (cell-free) qHTS assay (AID 1645840); further: nearly all actives have a fitted effect of over 55% in size; further: potency means the concentration at half of the fitted maximal effect
# Outline: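 P450-Glo CYP2D6 system: proluciferin substrate converted by enzyme to luciferin, read by luminescence proportional to activity. Enzyme-substrate mix with compound 10 min at room temperature, then NADPH regeneration 1 h before detection reagent.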
# [3] = molecular target: Cytochrome P450 2C9 (Homo sapiens) (UniProt P11712); experiment: Cytochrome P450 family 2 subfamily C member 9 (CYP2C9) small molecule antagonists: luciferase biochemical (cell-free) qHTS assay (AID 1645842); further: nearly all actives have a fitted effect of over 55% in size; further: potency means the concentration at half of the fitted maximal effect
# Outline: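 P450-Glo CYP2C9 system: proluciferin substrate with enzyme in mix containing 0.4% BSA, 10 min at room temperature, then NADPH regeneration solution added and incubated 1 h at 37C. Detection reagent stopped reaction; luminescence read after 20 min as RLU.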
# Papain (Carica papaya) = Papain (Carica papaya) (UniProt P00784); experiment: Primary qHTS assay for inhibitors of the protease papain (AID 1645873; active means well fitted curve in the direction sought with a large enough effect; an effect the other way counts as inactive or inconclusive;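 further: papain turnover of Z-FR-AMC read as the AMC fluorescence gain over 10 min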; further: potency means the concentration at half of the fitted maximal effect)
# [4] = A High-Content qHTS Against Drug Library for the Identification of Small Molecules that Inhibit DYT1 Early Onset Primary Dystonia-Associated Cell Pathology (AID 1645839; calls by dose curve; further: series mostly up to about 46 µM)
# Outline: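 Cells were seeded and left for 24 h, then dosed with compound alongside tetracycline induction of mutant EGFP-TorsinA. They were incubated for 48 h, fixed in 4% paraformaldehyde, permeabilized and imaged for mislocalization (%pathology) and cell count.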
# Chain of Cytochrome P450 2C9 (Homo sapiens) (P11712 whole entry, looked up): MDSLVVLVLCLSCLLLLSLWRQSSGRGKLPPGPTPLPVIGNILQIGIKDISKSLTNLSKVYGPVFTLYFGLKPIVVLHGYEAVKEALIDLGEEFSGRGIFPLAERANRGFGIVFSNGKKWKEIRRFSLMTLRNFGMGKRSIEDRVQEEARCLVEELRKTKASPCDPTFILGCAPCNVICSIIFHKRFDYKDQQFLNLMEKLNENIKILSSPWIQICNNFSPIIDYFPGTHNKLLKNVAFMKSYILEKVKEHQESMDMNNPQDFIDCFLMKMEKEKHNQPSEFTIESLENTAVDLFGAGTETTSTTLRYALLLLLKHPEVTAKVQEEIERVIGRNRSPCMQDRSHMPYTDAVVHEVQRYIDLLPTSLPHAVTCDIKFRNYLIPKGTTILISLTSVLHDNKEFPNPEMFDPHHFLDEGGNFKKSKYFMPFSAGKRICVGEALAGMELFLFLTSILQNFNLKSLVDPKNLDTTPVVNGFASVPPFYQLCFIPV
# Chain of Papain (Carica papaya) (P00784 whole entry, looked up): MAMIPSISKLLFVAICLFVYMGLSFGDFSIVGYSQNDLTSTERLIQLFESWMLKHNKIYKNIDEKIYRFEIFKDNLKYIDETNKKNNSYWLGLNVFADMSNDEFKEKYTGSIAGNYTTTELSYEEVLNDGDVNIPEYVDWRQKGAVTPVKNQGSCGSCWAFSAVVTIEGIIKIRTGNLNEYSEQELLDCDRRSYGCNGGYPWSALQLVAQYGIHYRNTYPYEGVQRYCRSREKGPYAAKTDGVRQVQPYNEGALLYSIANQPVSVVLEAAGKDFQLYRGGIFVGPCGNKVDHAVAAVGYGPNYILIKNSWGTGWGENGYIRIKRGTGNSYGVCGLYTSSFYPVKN
# Chain of Cytochrome P450 2D6 (Homo sapiens) (P10635 whole entry, looked up): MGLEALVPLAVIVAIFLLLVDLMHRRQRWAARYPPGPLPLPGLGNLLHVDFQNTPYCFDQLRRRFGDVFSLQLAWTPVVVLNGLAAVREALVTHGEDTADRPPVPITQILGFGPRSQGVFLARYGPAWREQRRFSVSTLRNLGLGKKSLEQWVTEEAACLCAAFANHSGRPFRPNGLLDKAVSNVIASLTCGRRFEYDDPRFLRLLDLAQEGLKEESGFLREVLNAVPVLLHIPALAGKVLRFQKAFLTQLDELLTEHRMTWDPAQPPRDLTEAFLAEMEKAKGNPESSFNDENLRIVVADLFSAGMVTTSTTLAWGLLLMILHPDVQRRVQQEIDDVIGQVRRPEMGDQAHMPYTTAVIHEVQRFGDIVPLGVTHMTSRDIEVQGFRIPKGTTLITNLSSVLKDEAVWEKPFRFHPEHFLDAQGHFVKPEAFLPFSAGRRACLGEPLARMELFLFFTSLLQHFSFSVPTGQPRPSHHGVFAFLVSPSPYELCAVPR
SMILES,Potency [1],Potency [2],Potency [3],Potency (Papain (Carica papaya)),Potency [4]
Oc1ccc(Cl)cc1Sc1cc(Cl)ccc1O,inactive,12.3 µM (active),12.3 µM (active),–,–
Oc1c(Cl)cc(Cl)cc1Sc1cc(Cl)cc(Cl)c1O,inactive,12 µM (active),6.01 µM (active),–,–
O=C(CCCN1CCC(O)(c2ccc(Br)cc2)CC1)c1ccc(F)cc1,inactive,2.75 µM (active),inactive,–,–
CCC(NC(C)C)C(O)c1ccc(O)c(O)c1 (stereo unspecified),inactive,–,15.1 µM (active),inactive,–
O=C(OCCOCCO)c1ccccc1Nc1cccc(C(F)(F)F)c1,inactive,27.5 µM (active),17.4 µM (active),–,–
CCCCOc1ccc(OCCCN2CCOCC2)cc1,inactive,13.8 µM (active),inactive,–,–
C#C[C@]1(O)CC[C@H]2[C@@H]3CCc4cc(OC5CCCC5)ccc4[C@H]3CC[C@@]21C,inactive,inactive,8.71 µM (active),–,–
C[n+]1c2cc(N)ccc2cc2ccc(N)cc21 (tested in a mixture with another compound),inactive,11 µM (active),inactive,–,–
COc1cccc2c1C(=O)c1c(O)c3c(c(O)c1C2=O)C[C@@](O)(C(=O)CO)C[C@@H]3O[C@H]1C[C@H](N)[C@H](O)[C@H](C)O1,inactive,–,inactive,–,–
CCCCCCCCCCCCCCCCOP(=O)([O-])OCC[N+](C)(C)C,inactive,–,inactive,–,–
COc1cccc(OC)c1C(=O)N[C@@H]1C(=O)N2[C@@H]1SC(C)(C)[C@@H]2C(=O)O,inactive,inactive,inactive,–,–
Cc1ccccc1C(=O)Nc1ccc(C(=O)N2CCCC(N(C)C)c3ccccc32)cc1 (stereo unspecified),inactive,inactive,inactive,–,–
Nc1cc(Cl)c(NC2=NCCN2)c(Cl)c1,inactive,–,–,inactive,–
CCCCCCCCCCOCC(O)CN (stereo unspecified),inactive,4.83 µM (active),10.8 µM (active),–,–
C[N+]1(CCCCC[N+]2(C)CCCC2)CCCC1,inactive,inactive,–,inactive,–
Cc1cc(N)c2cc(NC(=O)Nc3ccc4nc(C)cc(N)c4c3)ccc2n1,inactive,8.71 µM (active),inactive,–,–
N[C@@H](Cc1cnc[nH]1)C(=O)O,inactive,–,–,inactive,–
Nc1ccc(C(=O)Nc2ccccc2N)cc1,inactive,inactive,inactive,–,–
CC(C)n1nc(-c2cc3cc(O)ccc3[nH]2)c2c(N)ncnc21,inactive,13.5 µM (active),1.95 µM (active) and 1.51 µM (active),–,–

SMILES,Potency [1],Potency [2],Potency [3],Potency (Papain (Carica papaya)),Potency [4]
C[C@]12CC[C@@H]3c4ccc(O)cc4CC[C@H]3[C@@H]1CC[C@@H]2O,inactive,inactive,inactive,inactive,–
CC(C)(C)CC(C)(C)c1ccc(O)c(Cc2ccc(Cl)cc2Cl)c1,inactive,19.5 µM (active),3.09 µM (active),–,–
CCCCCCCCCCCCCCCC[N+](C)(C)CCN(Cc1ccc(OC)cc1)c1ncccn1,inactive,5.49 µM (active),24.5 µM (active),–,–
C#C[C@]1(OC(C)=O)CC[C@H]2[C@@H]3CCC4=C[C@@H](OC(C)=O)CC[C@@H]4[C@H]3CC[C@@]21C,inactive,inactive,13.6 µM (active),–,–
C=C(CC)C(=O)c1ccc(OCC(=O)O)c(Cl)c1Cl,inactive,inactive,3.89 µM (active),–,–
COc1ccc(/C=C/C(=O)c2ccc(OC)cc2OC)cc1,inactive,–,4.36 µM (active),–,–
COc1ccc(CCN2CCC(Nc3nc4ccccc4n3Cc3ccc(F)cc3)CC2)cc1,inactive,6.17 µM (active),inactive,–,–
CNCCC=C1c2ccccc2CCc2ccccc21,inactive,4.77 µM (active),inactive,inactive,–
CN(C)CC/C=C1/c2ccccc2COc2ccc(CC(=O)O)cc21,–,inactive,inactive,–,inactive
COc1cc(NS(C)(=O)=O)ccc1Nc1c2ccccc2nc2ccccc12,inactive,–,–,22.4 µM (active),–
NCCC(O)(P(=O)(O)O)P(=O)(O)O,–,inactive,inactive,–,inactive
CC[C@H](C)C(=O)O[C@H]1CCC=C2C=C[C@H](C)[C@H](CC[C@@H]3C[C@@H](O)CC(=O)O3)[C@H]21,2 µM (active),–,–,inactive,–
CN(C)CCOc1ccccc1Cc1ccccc1,–,1.95 µM (active),inactive,–,inactive
COc1cc2c(cc1OC)C(C(C(=O)N(CCc1ccc(OC)c(OC)c1OC)CCc1ccc(OC)c(OC)c1OC)c1ccccc1)=NCC2 (stereo unspecified),–,12.3 µM (active),4.36 µM (active),–,inactive
O=C(O)c1cc2cc(Cc3cccnc3)ccc2o1,inactive,–,–,inactive,–
COc1ccc(OC)c(C(O)CNC(=O)CN)c1 (stereo unspecified),–,inactive,–,–,inactive
C[C@H](O)C(=O)Nc1c(I)c(C(=O)NC(CO)CO)c(I)c(C(=O)NC(CO)CO)c1I,–,inactive,inactive,–,inactive
CCOC(=O)c1cccc(N)c1,–,inactive,inactive,–,inactive
C1CCc2nnnn2CC1,inactive,–,–,inactive,–
